Screening results: PubChem BioAssay, National Center for Advancing Translational Sciences (NCATS)
Most compounds without a hit are left out; they make up all but 1.5% or so of the library.
HTT cytoprotect – qHTS Multiplex Assay to Identify Dual Action Probes in a Cell Model of Huntington: Cytoprotection (ATP); Potency, µM (highest dose often 56.4 µM), inactives show cytoprotection (ATP increase), most hits filed as activators; PC12 HTT-Q103 induced, cytoprotection, ATP luminescence, 40 h; actives 0.14% (n = 230,000); also: % of control where 0% means no effect; nearly all actives have a fitted effect of over 45% in size
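Readout: ATPlite luminescence (ATP level). Model: stable PC12, inducible Htt exon1 Q103-GFP. Inducer: tebufenozide, 100 nM final. Compounds: dose series. No G418 in medium.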
Epigenetic reg – Quantitative High-Throughput Screen for Regulators of Epigenetic Control. AID 1865, 2009. actives 0.2% (n = 280,000). Potency, µM (titrated, usually from 53.9 µM), for the others: at the top dose GFP activation, most hits filed as activators. murine LDR cells, GFP reporter derepression, 30 h; also: % of control where 0% means no effect; nearly all actives have a fitted effect of over 60% in size
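In this reporter-derepression format, murine cells bearing a silenced integrated CMV-GFP locus incubate with test compound (30 h, 37 C), then are washed and imaged; fluorescent objects of 20–120 um count as induced cells.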
NPSR antag – qHTS Assay for Antagonists of the Neuropeptide S Receptor: cAMP Signal Transduction; actives 1% (n = 220,000); Potency, µM (titrated, usually from 38.3 µM), for inactives: at the highest dose activity change, negative = inhibition, hits mostly inhibitors; CHO-NPSR cells, cAMP TR-FRET, antagonist mode; Q6W5P4; also: % is scaled to controls: 0 for no effect and ±100 for the full control effect; nearly all actives have a fitted effect of over 50% in size
Target sequence (Q6W5P4 whole entry, looked up): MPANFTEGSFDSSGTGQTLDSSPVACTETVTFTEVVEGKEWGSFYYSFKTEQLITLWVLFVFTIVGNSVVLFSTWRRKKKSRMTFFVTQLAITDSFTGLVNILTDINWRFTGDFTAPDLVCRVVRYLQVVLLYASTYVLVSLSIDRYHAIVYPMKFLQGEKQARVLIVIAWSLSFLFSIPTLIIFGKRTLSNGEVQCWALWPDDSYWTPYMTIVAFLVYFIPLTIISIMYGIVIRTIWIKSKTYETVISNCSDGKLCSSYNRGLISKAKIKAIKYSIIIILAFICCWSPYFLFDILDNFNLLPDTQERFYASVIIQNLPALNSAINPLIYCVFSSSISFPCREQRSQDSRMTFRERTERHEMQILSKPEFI
HttQ103 aggreg – qHTS Multiplex Assay to Identify Dual Action Probes in a Cell Model of Huntington: Aggregate Formation (GFP) | AID 1688, 2009 | Potency, µM (titrated, usually from 46.1 µM), for the others: at the highest dose activity change, negative = inhibition, hits mostly inhibitors | PC12 HttQ103-GFP aggregates, Acumen cytometry, 40 h | actives 1.1% (n = 220,000); also: % is scaled to controls: 0 for no effect and ±100 for the full control effect; nearly all actives have a fitted effect of over 60% in size
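Inducible Q103 Huntingtin exon 1–GFP PC12 line, 1500 cells/well in phenol red free DMEM with 5% equine and 5% calf serum. Tebufenozide 100 nM induced expression; compounds titrated; aggregates quantified by cytometry.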
Lamin A splicing – qHTS Assay for Modulators of Lamin A Splicing; actives 0.01% (n = 200,000); HeLa LMNA splicing GFP/RFP minigene ratio, 48 h; AID 1487, 2009; Potency, µM (top dose mostly 46.1 µM), for the others: top-dose ratio change, negative = inhibition, usual class: inhibitors; active = well fitted inhibition curve with a large enough effect in the signal ratio, with a control signal flat, not every such curve was filed as active; inconclusive = small, poorly fitted or top-dose-only effect, or effect the other way, or a change in a side signal; the % refers to the signal ratio; also: % is scaled to controls: 0 for no effect and ±100 for the full control effect
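S3 HeLa cells stably expressing lamin A-EGFP splicing minigene plus DsRed2, 600 cells/well, 48 h compound exposure at 37C. Laser-scanning cytometry; analysed as GFP (500-530 nm)/RFP (575-640 nm) total intensity ratio; 0.5% DMSO vehicle.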
Starred values were filed as active, the others as inactive; ? = inconclusive; nt = not tested or not shown; ! = repeats disagree; [ ] = remark or other dose. Unless noted, calls follow the shape of the dose curve; as a rule, active = well fitted curve in the direction sought with a large enough effect; inconclusive = small, poorly fitted or top-dose-only effect, or another doubt; inactive = no such curve, though single readings can be large; an effect the other way counts as inactive or inconclusive. Potency is read from the fitted curve at half-maximal effect.

SMILES | HTT cytoprotect | Epigenetic reg | NPSR antag | HttQ103 aggreg | Lamin A splicing
Cc1cc(N/N=C/c2ccc(Cl)cc2)nc(NCc2ccccc2)n1 | nt | 0% | 1% | 13µM* | ?
Cc1ccc(C(C#N)c2ccc3c(C(F)(F)F)cc(C(F)(F)F)nc3n2)cc1 (configuration not stated) | -55% | 0% | -12%[46.1 µM] | ? | ?
Cc1ccc(NC(=O)c2ccccc2)cc1 | -59% | -1% | -6%[46.1 µM] | 10% | 2%
CC(C)Cc1nc(N2CCN(C(=O)c3ccccc3)CC2)c(C#N)c2c1CCC2 | -79% | 1% | 2µM* | ? | ?
COc1ccc(C(=O)CSc2cc(C)nc3nc(C)nn23)cc1OC | 13µM* | -2% | -19%[46.1 µM] | nt | -20%
O=[N+]([O-])c1ccc(C[n+]2cccc3ccccc32)cc1 | 8%[10 µM] | 4% | 6% | -1% | ?
CCC(=O)Nc1ccccc1-c1nc2ccccc2n(CC(=O)c2ccc(Br)cc2)c1=O | nt | 0% | nt | nt | nt
Cc1nc(NC(=O)CSc2nnnn2Cc2ccccc2)sc1C | -3% | -1% | -25%[46.1 µM] | ? | 4%
CN(C(=O)Nc1ccccc1)C1CCS(=O)(=O)C1 (configuration not stated) | -4%[10 µM] | 0% | 5%[46.1 µM] | -4% | -7%
Fc1ccc(Nc2ncnc3sc4c(c23)CCC4)cc1F | -18%[10 µM] | 1% | -5%[46.1 µM] | 10µM* | -14%
CCn1c(CN2CCOCC2)nc2cc(NC(=O)c3ccc([N+](=O)[O-])cc3)ccc21 | nt | -3% | nt | nt | ?
COc1ccc2c(c1)c1ccc3c(c1n2C)C(=O)C=CC3=O | -16%[10 µM] | ? | ? | -20%[9.22 µM] | nt
COc1cccc(Nc2nc(NCCO)c3ccccc3n2)c1 | -55% | 3% | -5%[46.1 µM] | 8.9µM* | -9%
CC1(C)N=C(SCC(=O)Nc2ccccc2)C(c2ccc(Cl)cc2)=N1 | 18µM* | 2% | -25%[46.1 µM] | 21% | ?
COc1cc(C(CCN2CCN(c3ccccc3)CC2)c2c(OC)cc(OC)c3c(C)cc(=O)oc23)cc(OC)c1OC (configuration not stated) | -31%[10 µM] | 1% | 6.3µM* | -18%[9.22 µM] | nt
Cc1nc(NCc2ccccc2)c2nc(-c3ccccc3)n(CCN3CCCCC3)c2n1 | -69% | 10% | nt | nt | nt
CCC(=O)Nc1ccc2nc3c(=O)n(C)c(=O)n(C)c3nc2c1 | nt | 0% | nt | nt | nt
Cn1nccc1C(=O)Oc1ccc(/C=N/NC(=O)c2ccccc2O)cc1 | 0.89µM* | -3% | -12% | ? | 2%[9.22 µM]
NC(=NCc1ccc(Cl)cc1Cl)NC(=O)c1nc(Cl)c(N)nc1N | 3% | 1% | nt | nt | nt
CN(C)S(=O)(=O)c1ccc(-c2csc(N/N=C/c3ccc(O)cc3)n2)cc1 | -53%[10 µM] | -1% | 13µM* | -17%[9.22 µM] | nt
CCOc1ccc(NC(=O)Cn2cc(C(=O)c3ccc(OCC)cc3)c(=O)c3cc4c(cc32)OCCO4)cc1 | nt | 20µM* | nt | nt | nt
COc1ccc(-n2cnc3cc(C(=O)NCCC4=CCCCC4)ccc32)cc1 | nt | -1% | nt | nt | -16%[46 µM]
O=c1c(Br)c(Br)cnn1-c1ccccc1 | -97%[10 µM] | 2% | 10µM* | 5.6µM* | ?
O=C(Nc1nc2ccc(S(=O)(=O)N3CCCCC3)cc2s1)c1ccncc1 | -10%[10 µM] | -8% | 2%[46.1 µM] | 3.5µM* | -11%
O=[N+]([O-])c1ccc(O)c(/C=N/NC(=S)Nc2ccc(Cl)cc2Cl)c1 | 36%[10 µM] | -2% | -50% | -39%[9.22 µM] | nt
SMILES | HTT cytoprotect | Epigenetic reg | NPSR antag | HttQ103 aggreg | Lamin A splicing
Cc1ccc(NS(=O)(=O)c2c(C)nc3sc(C)cn3c2=O)c(C)c1 | nt | 0% | nt | nt | nt
O=C(Cn1ncc(Cl)c(Cl)c1=O)N1CCN(S(=O)(=O)c2ccc3ccccc3c2)CC1 | 7%[10 µM] | ? | 13µM* | 27%[9.22 µM] | ?
CCc1ccc(-c2nc(NC(=O)c3ccc(OCC(=O)Nc4ccc(F)cc4)c(OC)c3)sc2C)cc1 | -14%[10 µM] | 3% | 6.3µM* | 8% | -13%
O=C(CCC(=O)N1CCN(S(=O)(=O)c2ccc3ccccc3c2)CC1)Nc1cc(Cl)cc(Cl)c1 | nt | -1% | -19% | -8% | nt
COc1ncc2nc(C)c(=O)n(Cc3cccs3)c2n1 | -1% | nt | nt | nt | nt
COc1cc(/C=C/c2[nH]c(=O)[nH]c(=O)c2[N+](=O)[O-])ccc1OCCC(C)C | 13µM* | 0% | -8% | ? | nt
CC1=CC(=O)C(C(C)C)=C/C1=N/OS(=O)(=O)c1ccccc1 | -63%[10 µM] | 3% | 4µM* | -33%[9.22 µM] | nt
C=CCc1cccc(/C=N/NC(=O)CNc2cccc3ccccc23)c1O | -13%[10 µM] | -3% | -19% | 25% | ?
Cc1cc(Sc2ncnc(N)c2[N+](=O)[O-])ncn1 | 7%[10 µM] | 0% | -33% | 4.5µM* | ?
Cc1nc(NCCc2ccccc2)c2oc3ccccc3c2n1 | -44% | 0% | -19%[46.1 µM] | 7.9µM* | ?
CCn1c(O)c(/C=N/N=C/c2ccc(OC)cc2)c2cc(C3=NNC(=O)CC3)ccc21 | 1%[10 µM] | 7.1µM* | 4% | -19%[9.22 µM] | nt
O=C(C[n+]1cc(-c2ccccc2)n2c1CCCCC2)c1ccc(Br)cc1 | 10%[10 µM] | 11% | -42% | 7%[9.22 µM] | -20%[46 µM]
CCc1ccc(C2=NN(c3ccc(S(N)(=O)=O)cc3)C(c3ccc(F)cc3)C2)cc1 (configuration not stated) | 4%[10 µM] | 9% | 10µM* | ? | ?
CN(C1=C(N2CCCCC2)C(=O)c2ccccc2C1=O)c1ccccc1 | -19% | 4% | 13µM* | -24% | ?
Cc1ccc2[nH]c(=O)c(CN(CCc3ccccc3)C(c3nnnn3Cc3ccco3)C(C)C)cc2c1 (configuration not stated) | -38%[10 µM] | 3% | -59% | -2%[9.22 µM] | nt
CCCCC[n+]1cccc2c3ccccc3ccc21 | -97% | 0% | 6% | 2.5µM* | nt
O=C(NC(Nc1nc2ccc([N+](=O)[O-])cc2s1)(C(F)(F)F)C(F)(F)F)c1ccccc1Cl | -61%[10 µM] | -1% | 7.9µM* | 0.32µM* | ?
